Test results reported in PubChem BioAssay (NCI).
Compounds without any hit were thinned out: in the full panel of roughly 83,000, 20% have a hit.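 For each line, cells grew in 96-well plates with the test compound present at a single concentration for 48 hours.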 Values without a mark were called inactive. Calls of active or inactive are those of the source.

tested on: SNB-19 CNS; test: NCI-60 one-dose screen, 48 h (100 = growth as untreated, 0 = no growth, -100 = all killed); conditions: 10 µM unless noted
Procedure: Growth inhibition of the SNB-19 human tumor cell line is measured as a screen for anti-cancer activity. Cells are grown in 96 well plates and exposed to the test compound for 48 hours. Compounds are tested at a single concentration, which is 10^-5 M for most compounds. The reported endpoint is percent growth (GI% or GIPRCNT), where numbers from 0 - 100% represent growth inhibition, and numbers from -100% - 0 represent cell death. For example, a value of 40 represents 60% growth inhibition. A value of 0 means no net growth occurred over the course of the experiment. A value of -40 indicates 40% of cells at the beginning of the experiment died by the end of the experiment. A value of -100 means all cells are dead at the end of the experiment.
NCI-60 Human Tumor Cell Lines Screen was performed using the standard one-dose NCI protocol, which is described in more detail at https://dtp.cancer.gov/discovery_development/nci-60/default.htm.
Compounds with GIPRCNT values below 10 were considered active. Activity score was based on GIPRCNT using the following formula: […]
Score is 0 for GIPRCNT values of 100 or above, 50 for GIPRCNT values of 0, and 100 for GIPRCNT values of -100.

SMILES	growth
Fc1ccc2[nH]cc(-c3nc(-c4c[nH]c5c(Cl)nccc45)cs3)c2c1	59.9%
CC(=O)c1sc(-c2ccc(F)cc2)cc1O	103%
COc1cc(C=C2C(=O)NC(=S)NC2=O)cc(CN2CCCC2)c1O	105%
CCN(CC)CCOc1ccc2ccc(=O)oc2c1	98.5%
COc1ccc2c(c1)c(-c1nc(-c3ccc4ccccc4c3)cs1)cn2C	99.8%
CS(=O)/C(C#N)=C\C=C\c1cccc(Cl)c1 (stereo not given)	27.2%
C=C1CC[C@@H]2C(C)(C)[C@H](O)CC[C@@]2(C)[C@@H]1COc1ccc2ccc(=O)oc2c1	86.2%
CS(=O)(=O)Nc1cc(-c2ccc3ncnc(Nc4ccc(OCc5ccccn5)c(Cl)c4)c3c2)cnc1Cl	24%
Cc1ccc(OCCOCCOCCOCCOCCOc2ccc(C)n(O)c2=S)c(=S)n1O	16.7%
COc1cc(OC)c2c(=O)c3c(CC=C(C)C)cc(OC)c(O)c3oc2c1	92.7%
CCN(CC)CCOc1ccc(/C(=C(\C)Cc2ccc(OC)cc2)c2ccc(OC(=O)NCc3ccccc3)cc2)cc1	66.9%
CCOC(=O)c1c(C)nc2ccccc2c1/C=C/c1ccc(F)cc1	76.9%
Cc1cc(N2CCN(CC(=O)Nc3ccc4c(ccn4Cc4ccccc4)c3)CC2)nc(N2CCOCC2)n1	84.3%
N#Cc1nn(-c2cc(=O)[nH]c3ccc(Br)cc23)c(N)c1C#N	105%
Oc1nc(NCc2ccccc2)sc1/C=C1\C=Nc2ncccc21	63.3%
c1ccc(Nc2nc3c(s2)CCc2c[nH]cc2-3)nc1	100%
O=C(Cn1nc(-c2cccc3ccccc23)ccc1=O)NCc1cccc(Cl)c1	45.3% [50 µM]
c1ccc(-c2ccc3c(c2)C2(CCNCC2)CN3)cc1	101%
CCN(CC)CCOc1ccc(C(=O)/C=C\c2ccc(Cl)cc2Cl)cc1	56.7%
Cc1nn(C)c2ncnc(N/N=C/c3cccc(O)c3O)c12	19.7%

SMILES	growth
O=[N+]([O-])c1ccccc1Nc1ccc2ccccc2c1	89.8%
CCOC(=O)c1ccc[nH]1	99.4%
Cc1ccc2nc(-c3ccc(C(=O)N/N=C/c4ccc([N+](=O)[O-])cc4)cc3)[nH]c2c1	104%
CCOC(=O)c1cnn(CC(C)O)c1NC(=O)NCc1cccc(F)c1 (stereo not given)	107%
CCOC(=O)C#Cc1c(C(=O)OCC)nnn1[C@@H]1O[C@H](COC)[C@@H](OC)[C@H]1OC	97.9%
C1CCC(N2CN3c4nonc4N4CN(C5CCCCC5)CN5c6nonc6N(C2)C3C45)CC1 (stereo not given)	102%
COc1cc2c3c(c4c5ccccc5[nH]c4c2c(OC)c1OC)C(=O)N(CCN1CCCCC1)C3=O	30.1%
O=C(NN1C(=O)CSC1c1cccc([N+](=O)[O-])c1)c1ccc(NC(=O)c2ccccn2)cc1 (stereo not given)	97.8%
COC(=O)c1ccc2c(c1)c1c(C)c3cnccc3c(C)c1n2C	-1.59% (active)
COC12C=C/C(=C(/C(=O)OCc3cncnc3)C(=O)CCCCCCCCC3(OC)C=C/C(=C(/C(=O)OCc4cncnc4)C(=O)CCCCCCCC1)O3)O2	10.9%
COc1cc2c(cc1OCCCN1CCN(C(=S)SCCC(C#N)(c3ccccc3)c3ccccc3)CC1)N=C[C@@H]1CCCN1C2=O	-44.4% (active)
COC(=O)[C@@]1(C)CC[C@]2(C)CC[C@]3(C)C4=CC=C5C(=CC(=O)C(O)=C5C)[C@]4(C)[C@@H](O)C[C@@]3(C)[C@@H]2C1	22.9%
CCN1CCN(CCNc2nccc(-c3c(-c4ccc(F)c(O)c4)nc4occn34)n2)S1(=O)=O	73.7%
C(=C(\C1=NCCN1)n1ccc2ccccc21)/c1ccccc1	99.9%
COC1/C=C/OC2(C)Oc3c(C)c(O)c4c(O)c(c(/C=N/N(c5ccccc5)c5ccccc5)c(O)c4c3C2=O)NC(=O)C(C)=C/C=C/C(C)C(O)C(C)C(O)C(C)C(OC(C)=O)C1C (stereo not given)	71.2%
CCN1C2CCC1/C(=C\c1ccccc1)C(=O)/C2=C/c1ccccc1	65.5%
COc1ccc(C/C(C)=C(\c2ccc(O)cc2)c2ccc(OCCN3CCCCC3)cc2)cc1	97.1%
O=C(c1cccc(N2CCOCC2)n1)c1c[nH]c2ccccc12	99.4%
CC(C)n1c2ccc(Br)cc2c2c3c(c4c5ccccc5ccc4c21)C(=O)NC3=O	102%
CNC(=O)c1cc(Oc2ccc3c(c2)sc2nc(-c4ccc(NC(=O)[C@@H](NC(=O)OC)C(C)C)cc4)cn23)ccn1	91.1%
